Measurements reported in PubChem BioAssay (NCI).
The panel holds about 83,000 compounds, 20% with a hit somewhere; the sample as a whole holds those more often.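 Results are percent growth after 48 hours of single-concentration exposure. 100 means growth as in untreated cells, lower positive values show inhibition; negative values down to -100 show cell death.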 The source made the active and inactive calls. The calls were made as follows: active = growth percent below 10; inactive = the rest.

Legend:
Assay in all cases: NCI-60 one-dose screen, 48 h (100 = growth as untreated, 0 = no growth, -100 = all killed)
Conditions in all cases: 10 µM unless noted
SR leukemia = system: SR leukemia
OVCAR-8 ovarian = system: OVCAR-8 ovarian
OVCAR-5 ovarian = system: OVCAR-5 ovarian
OVCAR-4 ovarian = system: OVCAR-4 ovarian
SK-OV-3 ovarian = system: SK-OV-3 ovarian
OVCAR-3 ovarian = system: OVCAR-3 ovarian
HS 578T breast = system: HS 578T breast
NCI/ADR-RES ovarian = system: NCI/ADR-RES ovarian
IGROV1 ovarian = system: IGROV1 ovarian
RPMI-8226 leukemia = system: RPMI-8226 leukemia

Measured: growth

COC(=O)C(Cc1ccccc1)NC(=O)NC(=O)NC(=O)CI (configuration not stated)
active: SR leukemia -41.6% | OVCAR-3 ovarian -49.2%
inactive: OVCAR-8 ovarian 81.8% | OVCAR-5 ovarian 95.9% | OVCAR-4 ovarian 57.7% | SK-OV-3 ovarian 112% | HS 578T breast 111% | NCI/ADR-RES ovarian 71.5%

COc1c(N2CC3CCCN(C(C)=O)C3C2)c(F)cc2c(=O)c(C(=O)N[C@H]3C(O)[C@@H](O)C(CO)O[C@H]3O)cn(C3CC3)c12 (some centres not stated)
inactive: SR leukemia 108% | OVCAR-8 ovarian 107% | OVCAR-5 ovarian 104% | OVCAR-4 ovarian 110% | SK-OV-3 ovarian 115% | IGROV1 ovarian 114% | OVCAR-3 ovarian 109% | NCI/ADR-RES ovarian 110%

CSc1ccc2c(c1)c(CCN)c(C)n2Cc1ccc(Cl)c(Cl)c1
active: SR leukemia -61.6% | OVCAR-8 ovarian -60.8% | OVCAR-5 ovarian -58.2% | OVCAR-4 ovarian -93.2% | SK-OV-3 ovarian -91.2% | OVCAR-3 ovarian -88.4% | NCI/ADR-RES ovarian -87.8%

N#CC1=C(N)Oc2c(sc3c(Br)cccc23)C1c1ccc([N+](=O)[O-])cc1 (configuration not stated)
active: SR leukemia -8.87% | OVCAR-3 ovarian 3.67% | NCI/ADR-RES ovarian -26.9%
inactive: OVCAR-8 ovarian 25.3% | OVCAR-5 ovarian 31.1% | OVCAR-4 ovarian 39.8% | SK-OV-3 ovarian 34% | HS 578T breast 10.8%

O=C(CCN1C(=O)/C(=C/c2ccc(O)cc2)SC1=S)Nc1ccccc1
inactive: SR leukemia 119% | OVCAR-8 ovarian 94.6% | OVCAR-5 ovarian 106% | OVCAR-4 ovarian 89.6% | SK-OV-3 ovarian 65.9% | IGROV1 ovarian 94.6% | OVCAR-3 ovarian 108% | NCI/ADR-RES ovarian 99.1%

COc1ccc2sc3c(NCCCN(C)C)nc4ccccc4c3c(=O)c2c1
active: SR leukemia -39.2% | OVCAR-4 ovarian -9.97% | OVCAR-3 ovarian -18.5%
inactive: OVCAR-8 ovarian 61.9% | OVCAR-5 ovarian 89.8% | SK-OV-3 ovarian 74.9% | IGROV1 ovarian 54.2% | NCI/ADR-RES ovarian 55.7%

CN1C(=O)CNC(=O)[C@H](NC(=O)c2nc3ccccc3cc2O)CSSC[C@H]1C(=O)NCCc1nc2ccccc2cc1O
active: SR leukemia -41.8%
inactive: OVCAR-8 ovarian 92.2% | OVCAR-5 ovarian 129% | OVCAR-4 ovarian 90.7% | SK-OV-3 ovarian 117% | OVCAR-3 ovarian 19.5% | HS 578T breast 92.3% | NCI/ADR-RES ovarian 105%

CCCCCCCCCCCCCCCCCCOc1ccccc1CCCOP(=O)(O)OCC[N+](C)(C)C
inactive: SR leukemia 11.4% | OVCAR-8 ovarian 64.8% | OVCAR-5 ovarian 75.6% | OVCAR-4 ovarian 89.9% | SK-OV-3 ovarian 85% | IGROV1 ovarian 15.5% | OVCAR-3 ovarian 84.5% | HS 578T breast 93.5% | NCI/ADR-RES ovarian 95.4%

O=c1c2cc(C(F)(F)F)ccc2sc2c(NCCCNCCO)nc3ccccc3c12
inactive: OVCAR-5 ovarian 64.8% | SK-OV-3 ovarian 74.9% | IGROV1 ovarian 15%
active: SR leukemia -39.4% | OVCAR-8 ovarian -3.45% | OVCAR-4 ovarian -41.6% | OVCAR-3 ovarian -73.8% | HS 578T breast -9.58% | NCI/ADR-RES ovarian 1.68%

NCCCNc1nc2ccccc2c2c(=O)c3cc(C(F)(F)F)ccc3sc12
inactive: OVCAR-5 ovarian 69.8% | SK-OV-3 ovarian 84.3% | IGROV1 ovarian 34.8% | HS 578T breast 12.2%
active: SR leukemia -14.9% | OVCAR-8 ovarian 0.22% | OVCAR-4 ovarian -45% | OVCAR-3 ovarian -72.4% | NCI/ADR-RES ovarian -15.9%

CCCCCCCNC(=O)CCCNc1ncnc2c1ncn2-c1cccc(C(C)O)c1 (configuration not stated)
inactive: SR leukemia 84.2% | OVCAR-8 ovarian 91.1% | OVCAR-5 ovarian 88.2% | OVCAR-4 ovarian 84.8% | SK-OV-3 ovarian 104% | OVCAR-3 ovarian 87.1% | HS 578T breast 97.4% | NCI/ADR-RES ovarian 95.8%

O=C1CCC/C=C\C[C@H]2C=CC(=O)/C2=C/C[C@H](CCc2cccc(C(F)(F)F)c2)O1
active: SR leukemia -4.73% | OVCAR-8 ovarian 5.51% | OVCAR-5 ovarian -16.9% | SK-OV-3 ovarian -34.9% | OVCAR-3 ovarian -65.8% | NCI/ADR-RES ovarian 1.09%
inactive: OVCAR-4 ovarian 12.8% | HS 578T breast 14.3%

NCCOc1ncccc1/C=C1\c2ccccc2-c2ccc(C(F)F)cc21
active: SR leukemia 2.72%
inactive: OVCAR-8 ovarian 56.4% | OVCAR-5 ovarian 69.6% | OVCAR-4 ovarian 83.9% | SK-OV-3 ovarian 64.3% | IGROV1 ovarian 32.5% | OVCAR-3 ovarian 76.2% | HS 578T breast 53.4% | NCI/ADR-RES ovarian 57.4%

CCCCC[C@H](O)C/C=C1/C(=O)C=C[C@@H]1C/C=C\CCCC(=O)O
inactive: SR leukemia 15.8% | OVCAR-8 ovarian 33.7% | OVCAR-5 ovarian 152% | OVCAR-4 ovarian 77.8% | SK-OV-3 ovarian 118% | OVCAR-3 ovarian 22.2% | HS 578T breast 95.6% | NCI/ADR-RES ovarian 54.4%

Cn1cc(-c2cc3ncnc(Nc4ccc(CC(=O)Nc5cc(C(C)(C)C)nn5C)cc4)c3s2)cn1
inactive: OVCAR-8 ovarian 35.9% | OVCAR-5 ovarian 102% | OVCAR-4 ovarian 28.1% | SK-OV-3 ovarian 29.3% | IGROV1 ovarian 28.9% | OVCAR-3 ovarian 61.4% | HS 578T breast 32.3% | NCI/ADR-RES ovarian 101%
active: SR leukemia 8.15%

O=C1c2cccc3cccc(c23)C(=O)N1N1C(=O)c2cccc3c(NC4CCCCC4)ccc(c23)C1=O
inactive: SR leukemia 90.2% | OVCAR-8 ovarian 96.2% | OVCAR-5 ovarian 90.6% | OVCAR-4 ovarian 96.8% | SK-OV-3 ovarian 92.1% | IGROV1 ovarian 102% | OVCAR-3 ovarian 105% | HS 578T breast 103% | NCI/ADR-RES ovarian 95.4%

CC/C=C\C[C@@H](O)C/C=C1/C(=O)C=C[C@H]1C/C=C\CCCC(=O)OC
inactive: OVCAR-5 ovarian 54.1% | OVCAR-4 ovarian 44.9% | SK-OV-3 ovarian 99.3% | HS 578T breast 21% | NCI/ADR-RES ovarian 10.6%
active: SR leukemia -17.5% | OVCAR-8 ovarian -6.75% | OVCAR-3 ovarian -2.32%

CC/C=C\C[C@@H]1C/C=C2/C(=O)C=C[C@H]2C/C=C\CCCC(=O)O1
inactive: NCI/ADR-RES ovarian 10.9%
active: SR leukemia -30.3% | OVCAR-8 ovarian 4.94% | OVCAR-5 ovarian -32.8% | OVCAR-4 ovarian 5.92% | SK-OV-3 ovarian -8.9% | OVCAR-3 ovarian -95.4% | HS 578T breast -1.47%

CCCCCCCCCCCCCCCCCCOc1ccc(CC(=O)OCC[N+](C)(C)C)cc1
inactive: RPMI-8226 leukemia 91.7% | OVCAR-8 ovarian 107% | OVCAR-5 ovarian 96.8% | OVCAR-4 ovarian 97.3% | SK-OV-3 ovarian 107% | IGROV1 ovarian 91% | OVCAR-3 ovarian 115% | HS 578T breast 99.6% | NCI/ADR-RES ovarian 99.3%

CC([C@H]1CCC2C3CCC4C(=O)C(NC=O)=CC[C@]4(C)C3CC[C@@]21C)N(C)C (some centres not stated)
active: OVCAR-4 ovarian 6.05%
inactive: SR leukemia 54.3% | OVCAR-8 ovarian 55.9% | SK-OV-3 ovarian 75.8% | IGROV1 ovarian 37.8% | OVCAR-3 ovarian 24.6% | HS 578T breast 33.6% | NCI/ADR-RES ovarian 57.5%

COc1ccc(/C=C2\Oc3cc(OCCN4CCC(Cc5ccccc5)CC4)ccc3C2=O)cc1OC
inactive: OVCAR-8 ovarian 39.1% | OVCAR-4 ovarian 79.3% | SK-OV-3 ovarian 87.8% | IGROV1 ovarian 82.1% | OVCAR-3 ovarian 87% | HS 578T breast 74.6% | NCI/ADR-RES ovarian 70.9%
active: SR leukemia -1.05%

O=C(Nc1ccc(-c2nc(-c3cccc(OCCN4CCOCC4)c3)c(-c3ccnc(Br)c3)[nH]2)cc1)c1ccccc1
inactive: OVCAR-5 ovarian 35.4% | OVCAR-4 ovarian 55.2% | IGROV1 ovarian 43.4% | OVCAR-3 ovarian 44.2% | NCI/ADR-RES ovarian 53.4%
active: SR leukemia -11.6% | SK-OV-3 ovarian -25.6% | HS 578T breast -41%

Cc1nc2ccccc2n1-c1ncnc2c1CC(C)c1ccccc1N2C (configuration not stated)
inactive: SR leukemia 19.7% | OVCAR-8 ovarian 85% | OVCAR-4 ovarian 92.4% | SK-OV-3 ovarian 85.9% | OVCAR-3 ovarian 94.6% | HS 578T breast 82.5% | NCI/ADR-RES ovarian 67.8%

CCCCC[C@H](O)C/C=C1/C(=O)C=C[C@@H]1C/C=C\CCCC(=O)OC
active: SR leukemia 0.159%
inactive: OVCAR-5 ovarian 129% | OVCAR-4 ovarian 83.9% | SK-OV-3 ovarian 118% | OVCAR-3 ovarian 11.6% | HS 578T breast 88% | NCI/ADR-RES ovarian 18.7%

COC(=O)[C@H](C)NC(=O)NC(=O)NC(=O)CI
active: SR leukemia -23% | OVCAR-3 ovarian -19.2%
inactive: OVCAR-8 ovarian 97% | OVCAR-4 ovarian 64.7% | SK-OV-3 ovarian 107% | NCI/ADR-RES ovarian 89.7%

COc1cccc2c(=O)c3c(sc12)c(N1CCNCC1)nc1ccccc13
inactive: OVCAR-8 ovarian 53.2% | SK-OV-3 ovarian 83% | IGROV1 ovarian 63.3% | HS 578T breast 89.5% | NCI/ADR-RES ovarian 73.2%
active: SR leukemia -33.9% | OVCAR-4 ovarian -41.4% | OVCAR-3 ovarian -43.8%

CCCCn1c(-c2ccc(-c3nc(-c4ccc(Cl)cc4)no3)cc2)nc(-c2ccccc2)c1-c1ccccc1
active: SR leukemia 6.15%
inactive: OVCAR-8 ovarian 88.5% | OVCAR-4 ovarian 82% | SK-OV-3 ovarian 88.8% | IGROV1 ovarian 39.5% | OVCAR-3 ovarian 93.9% | HS 578T breast 95.4% | NCI/ADR-RES ovarian 82.5%

COc1cc(C2CC(c3ccc(SC)cc3)=NN2C(C)=O)cc(OC)c1OC (configuration not stated)
inactive: SR leukemia 33.8% | OVCAR-8 ovarian 80.3% | OVCAR-4 ovarian 93.8% | SK-OV-3 ovarian 89% | IGROV1 ovarian 53.8% | OVCAR-3 ovarian 21.7% | HS 578T breast 79.7% | NCI/ADR-RES ovarian 24.4%

NC1=NC(c2cccc(Br)c2)c2sc3ccc(Cl)cc3c2N1 (configuration not stated)
inactive: SR leukemia 77.6% | OVCAR-8 ovarian 102% | OVCAR-4 ovarian 93.5% | SK-OV-3 ovarian 92.1% | IGROV1 ovarian 77% | OVCAR-3 ovarian 99.2% | NCI/ADR-RES ovarian 103%

Oc1ccc(Cl)cc1Cc1cc(Cl)cc(Cl)c1O
active: RPMI-8226 leukemia 0.811% | OVCAR-3 ovarian -8.34% | HS 578T breast -14.8%
inactive: OVCAR-8 ovarian 73.4% | OVCAR-5 ovarian 92.3% | OVCAR-4 ovarian 17.5% | SK-OV-3 ovarian 70.8% | IGROV1 ovarian 66% | NCI/ADR-RES ovarian 24.6%

N#Cc1c(-c2ccc(Cl)cc2)nc(NCCO)[nH]c1=O
inactive: SR leukemia 99.5% | OVCAR-8 ovarian 103% | OVCAR-4 ovarian 108% | SK-OV-3 ovarian 102% | OVCAR-3 ovarian 104% | HS 578T breast 109% | NCI/ADR-RES ovarian 98.8%

CN(C)CCS(=O)(=O)Nc1cc(-c2ccc3ncc(C#N)c(Nc4ccc(F)c(Cl)c4)c3c2)cnc1Cl
inactive: NCI/ADR-RES ovarian 63.7%
active: SR leukemia -12.5% | OVCAR-5 ovarian -43.8% | OVCAR-4 ovarian -5.26% | SK-OV-3 ovarian -35.1% | IGROV1 ovarian -43.3% | OVCAR-3 ovarian -59.8% | HS 578T breast -10.5%
